# Data as given in PubChem BioAssay AID1347426 (Functional Genomics Laboratory (NCATS/FGL), 2020).
# About 1,400 (4.5%) of roughly 31,000 sequences were called active.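 How the source made its calls: active means median seed-adjusted z-score above 1 or below -1; inactive means the rest.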 This excerpt belongs to a sample that is enriched for actives.
# Experiment: Novel Modifiers of Survival Motor Neuron (SMN) Protein: Gene Identification via Genome-wide siRNA Screen;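 further: luminescence tracks full-length SMN protein made from the SMN2 reporter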
# Settings: HEK293T SMN2-luciferase reporter, siRNA knockdown, 72 h; actives lie on both sides
# Outline: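 HEK293T cells stably expressing an SMN2 splicing/cDNA-luciferase reporter were reverse-transfected with a druggable-genome siRNA library and read by luminescence at 72 hours; hits defined by MAD score above 1.0 or below -1.0.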
row,Sequence,median seed-adjusted z-score
1,ACCAUAGCCUCUCACCCUATT against RASA4,-1.11 (active)
2,CGCUUAACAUUGGAGUUCATT against ATG7,-0.328 (inactive)
3,GCUCAACUCUUAUUAGUCATT against ZNF485,0.445 (inactive)
4,CCGUUUUGGUGAGUCAACATT against RANBP2,1.53 (active)
5,GGAAAGCAACAUACAGACATT against FABP6,0.122 (inactive)
6,CAAUAGGAUUGGUCACCAATT against PNPT1,0.0729 (inactive)
7,GAAAGAGCCUGUUACCUAUTT against ACTR1A,1.28 (active)
8,CCAUCGUACCUGUUACCAATT against KRIT1,-0.447 (inactive)
9,UCGUGUUCCUAGUCAUCUATT against TCIRG1,0.123 (inactive)
10,GGACAACAUUUGACACCAATT against APOBEC2,0.232 (inactive)
11,CAACCACCCUCACAUCAUUTT against NUAK2,-0.0601 (inactive)
12,GAGUGAGACUGGGACAAGATT against TAPBP,-0.786 (inactive)
13,GCUUCUGAAAUGAACCGAATT against DDHD2,0.447 (inactive)
14,AGGCCGUGCUCUUCACCUATT against FAAH,0.373 (inactive)
15,GGUUGCUAUAUGUUCCGAATT against MLL,0.227 (inactive)
16,GCGGUACUUUGAGCAGUUATT against P4HA2,0 (inactive)
17,CAUCUUAAGUGUUUUACAUTT against LMO4,-0.067 (inactive)
18,CGGCCUUGAUAAACUGAAATT against SNAPC3,-1.72 (active)
19,CGGGCUCCGUAGUCACAUUTT against NAALADL1,-0.0444 (inactive)
20,GAGCGUGACUGGGUUCUAATT against DDX5,0.891 (inactive)
21,ACUUUGCUCCUACUAUUCATT against NEGR1,0.194 (inactive)
22,CUAGGAAGAUAAUACCAGATT against BTRC,-0.0819 (inactive)
23,GUCUUGACCUUGAACGCAATT against VIM,0.431 (inactive)
24,GCAGUUGAAUUAUCACAGUTT against UQCRFS1,-1.28 (active)
25,GGGACGAGAUGGUAAAGAATT against ATP2B2,1.37 (active)
26,GCAAGAAUCCCUAAAGCAUTT against BAG2,-0.87 (inactive)
27,GAGCGAGUUUUACCUGAUATT against ABCA10,-0.104 (inactive)

row,Sequence,median seed-adjusted z-score
1,CGGCCGCUCUAUAAGCUGATT against LLGL1,-1.13 (active)
2,GAAUGAAGGUUUAUAUUGATT against EPHB3,-0.407 (inactive)
3,UGCCCUUGGCUAUCCCUGATT against SLC30A3,-1.26 (active)
4,CUUUCUAGCAGUCACCAUATT against CIR,-0.197 (inactive)
5,CCUUUUACAUGUUCUAUUUTT against SIVA1,0.0451 (inactive)
6,GUAGCACAGAGGAUUAAAATT against TTC33,0.104 (inactive)
7,GGAAAUUGCUUACAGGAAATT against ARSJ,-0.0978 (inactive)
8,GUGUGGUCAUUCAACUUGATT against ZNF324B,0.176 (inactive)
9,GGACUCUACCUGACAGAAATT against CAPN13,0.208 (inactive)
10,CGAGUUUGCUUGGUCAGAATT against SF3B1,-3.65 (active)
11,CAUAGUCACAUGAUUAAUATT against POSTN,-0.45 (inactive)
12,CCACCUCUACCAAACAUUUTT against IL2RG,-0.155 (inactive)
13,UCCCGGGAAUUAAAACUUATT against EPHA6,0.0445 (inactive)
14,GCUUUUCUCUUACAAUUCATT against ZNF557,-0.197 (inactive)
15,CGCUCACUGUUCUUCGGCUTT against RAD9A,-0.0564 (inactive)
16,AGCCUGAAAGUAUCCGUAATT against CLTA,0.243 (inactive)
17,AGCCUAUGAUUUUCCUGAATT against PTF1A,0.482 (inactive)
18,AGAUGAGAACUCUAAGCAATT against CHRM2,0.053 (inactive)
19,GGAGUGUGCUGAAGACCUATT against GFER,0.402 (inactive)
20,GGUAAAGUUUUACAGCAUUTT against MTCH2,-0.168 (inactive)
21,GGAGAUCUGCUACUAAACATT against PSMD6,-1.03 (active)
22,GCAACGAUGUUGCCUGGAATT against GPX1,-0.0529 (inactive)
23,GAGGCUCAAUGUUACACCATT against ACAT1,-0.848 (inactive)
24,GCGUGUUCCCAAUAGUGUATT against OGT,0.411 (inactive)
25,CUUCAUCUUUUACACCAUUTT against SLC35B2,-0.313 (inactive)
26,GCAUCAUCUCAGCACCAGATT against SLC5A12,0.279 (inactive)
27,CAUCGGUGCCCAGAAGUCATT against SSBP4,0.254 (inactive)
